# Source: the supplement of paper PMC3334620
# In all, about 33,000 sequences were measured (“E-score (-0.5 to 0.5)”: median about -0.016, highest 2% from about 0.31 on). This is one part of a sample in which the highest values are shown more often than they occur.
# Molecular target: Cst6 (UniProt P40535)
# Test: PBM E-score (8-mer binding enrichment) (E-score (-0.5 to 0.5)); higher = stronger / more preferred TF binding
# Conditions: protein concentration: 200 nM; construct: GST-DNA-binding domain
# Procedure: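 Universal 'all 10-mer' protein binding microarrays (Agilent AMADID 015681) probed with GST-tagged S. cerevisiae TFs (full-length or DBD) made by in vitro transcription/translation (PURExpress), about 100-200 nM. Bound TF was detected with fluorescent anti-GST. Each ungapped 8-mer (which stands for itself and its reverse complement) is scored by the PBM enrichment score (E-score), a modified Wilcoxon-Mann-Whitney statistic from -0.5 to +0.5, computed with the Universal PBM Analysis Suite. Scale: above 0.35 generally sequence-specific binding.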
# Sequence of UniProt P40535 (P40535 whole entry): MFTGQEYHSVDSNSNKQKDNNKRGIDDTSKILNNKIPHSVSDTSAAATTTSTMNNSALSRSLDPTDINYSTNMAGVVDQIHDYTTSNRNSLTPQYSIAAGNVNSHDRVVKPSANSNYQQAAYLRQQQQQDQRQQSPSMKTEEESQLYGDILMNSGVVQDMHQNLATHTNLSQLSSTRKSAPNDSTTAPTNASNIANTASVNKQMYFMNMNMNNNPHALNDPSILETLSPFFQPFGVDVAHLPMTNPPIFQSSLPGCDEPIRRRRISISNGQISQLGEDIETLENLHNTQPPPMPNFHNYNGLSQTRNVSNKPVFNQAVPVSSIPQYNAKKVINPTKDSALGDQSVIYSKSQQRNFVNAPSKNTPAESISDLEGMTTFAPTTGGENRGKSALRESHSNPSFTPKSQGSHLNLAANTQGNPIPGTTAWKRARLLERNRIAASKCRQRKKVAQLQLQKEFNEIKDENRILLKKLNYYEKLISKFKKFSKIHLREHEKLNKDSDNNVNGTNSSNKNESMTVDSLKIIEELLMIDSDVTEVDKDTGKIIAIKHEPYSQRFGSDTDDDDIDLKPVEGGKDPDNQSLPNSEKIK
row,Sequence,PBM E-score
1,ACATAACA,0.227
2,GATCGTCA,0.294
3,GCACCTGC,-0.114
4,TAAATTTA,0.237
5,AAACAAAA,0.219
6,CCTAGCTA,-0.162
7,CGGACATA,0.0467
8,TATATATA,0.315
9,GGCGGGCA,-0.0394
10,GTGCGTAA,0.192
11,AAGCCTTA,-0.0547
12,AGGTGCGA,-0.148
13,CAGTTTTA,0.00126
14,ACGCCGAC,0.0423
15,GTCTAGAA,-0.0503
16,CCGGATCG,-0.134
17,TTACGCAA,0.438
18,GGTAATGA,0.213
19,AGCCGGGC,-0.185
20,ATTGTTAC,0.348
21,CGCGGCAA,0.134
22,CACGTACA,-0.0529
23,ATTTATTA,0.357
24,CTGATGTA,0.326
25,AATAATAA,0.313

row,Sequence,PBM E-score
1,ACGTTATC,0.269
2,ATATATAC,0.281
3,ACGTCACA,0.484
4,ACCGCAAC,0.0509
5,CCTAATTA,-0.00674
6,ATCTGGAA,0.184
7,AGACATCA,0.0931
8,ATATATTG,0.109
9,CGTAATTC,0.309
10,CCGGTGAC,0.335
11,CATCCTAC,-0.0877
12,CGTCACAC,0.414
13,TGATGCAA,0.418
14,GGAGACGA,-0.0641
15,ATTTCGAG,0.0911
16,AATGATCT,0.215
17,CTTCGTAC,-0.193
18,AAGTCATA,0.283
19,CAATATTG,0.306
20,GGGGTGAC,0.284
21,GTGCGTGA,0.136
22,GCTTCCTA,-0.0171
23,AGAACGTC,0.142
24,GCGTAACA,0.195
25,GTAATTAA,0.188

row,Sequence,PBM E-score
1,CTATATTC,0.0369
2,GACGATGA,0.301
3,GTGATGTA,0.465
4,CATATGAC,0.366
5,CGGGTTCA,-0.134
6,GGCATCAA,0.0768
7,GGATGCAA,-0.129
8,GGGTCACC,-0.153
9,CAACATCA,0.305
10,AGGGTAGC,-0.17
11,AATCATCG,0.039
12,CGAGACTA,0.0119
13,CCGGATCC,-0.199
14,ACCGTTCG,0.0621
15,TCGGCTCA,-0.0753
16,CAACCAAG,0.0364
17,AAATTACC,0.199
18,ACGCGGCA,0.28
19,CCTTCGAG,-0.21
20,CGTCGCCA,-0.0999
21,CCGTAAAA,0.0767
22,ATGCATTA,0.255
23,ATACATAC,0.0814
24,GGAAACCC,-0.147
25,ACGACGAG,-0.211

row,Sequence,PBM E-score
1,CCCCTACG,-0.298
2,CCGGATTC,-0.172
3,AAGAACAC,0.167
4,CCCGTCAG,-0.282
5,CATATATG,0.341
6,ACGTATGG,0.158
7,AAGTCACT,0.141
8,GATGACCA,0.101
9,ACCCCCGC,-0.33
10,GAGTCAAC,-0.0954
11,CCGTCAAC,0.0147
12,GCAAATGC,0.0351
13,CATTGACG,0.358
14,CATTTATC,0.151
15,TAATGAAA,0.261
16,AGTCATGA,0.124
17,CTTGCAGA,-0.138
18,ACGTAAGT,0.422
19,CCGAGTTC,-0.063
20,ATTTCCAG,0.0306
21,CAGTCGCG,-0.25
22,AAATGAAA,0.322
23,ATATGACG,0.472
24,AATATGTC,0.319
25,ACGTCAAC,0.484

row,Sequence,PBM E-score
1,AACGTCCT,-0.0138
2,AGCGTCAC,0.332
3,ATTCTCGC,-0.17
4,AGTCAATC,0.0291
5,AAGAACAG,0.0582
6,TATTTCAA,0.318
7,GTCATAAA,0.331
8,GGTGATTA,0.206
9,CTTACGTC,0.421
10,GCCGGCAA,-0.108
11,CCAAGGCC,-0.19
12,ATCGCAGG,-0.199
13,CAGATTGC,-0.0228
14,AGGTCCAT,-0.0689
15,AATGAAAA,0.236
16,AGGAGAAG,-0.154
17,GCTATACC,-0.19
18,GTGCGGCA,0.311
19,CATTGCCC,-0.241
20,CTGTCATA,0.186
21,CTCATCCA,0.0578
22,CATCGTCG,-0.112
23,CGATGAAG,0.0389
24,CACGTTAA,0.0603
25,GGAAGAGA,-0.106

row,Sequence,PBM E-score
1,AATATGTA,0.211
2,AGTGAACG,-0.0226
3,GCCGTGCC,0.308
4,CAAACCAG,-0.0964
5,ATGATGTA,0.462
6,TGTCGTAA,0.303
7,ATACGGCC,0.138
8,GGAAATCA,0.0954
9,CCTATGAC,0.221
10,ACGCTGCT,-0.22
11,GATAATCA,0.131
12,AGGATGTA,0.0787
13,AATAAACG,0.157
14,AATACGTC,0.323
15,ATACGGGC,-0.204
16,CGGACGCA,-0.0966
17,CGCAATTA,0.18
18,ATCAAAGG,-0.0902
19,ATCATCAA,0.326
20,ACTGGTTA,0.0197
21,GCGCCGCA,0.38
22,CGACTACC,-0.363
23,AGGTCAAG,-0.0961
24,CTTTAATA,0.201
25,ACACACAG,0.107

row,Sequence,PBM E-score
1,AATTCGCT,0.238
2,ATTGATAC,0.154
3,GCACACTA,-0.138
4,CAGGGCGA,-0.00562
5,CTCACGTC,0.14
6,CCATTACA,0.225
7,GCATCATA,0.339
8,ACAGGGTC,-0.231
9,GCGCAATA,-0.079
10,CCTGATGC,0.0754
11,GGACGACA,0.0793
12,CTACCTAG,-0.231
13,CGGCGGTA,0.128
14,AATGTAAC,0.0559
15,AGCTACTC,-0.274
16,CTAACGTA,0.281
17,AGGTCATC,0.231
18,ATCATGAC,0.446
19,AACGTCAA,0.401
20,CCGTGACC,-0.145
21,GACTTAAC,-0.167
22,CTCATGCA,0.00428
23,ATCATCAC,0.341
24,ATGCCACG,0.00475
25,ACATGACT,-0.0377

row,Sequence,PBM E-score
1,ACATCAGT,0.218
2,AGAACAAG,0.113
3,CACGTCTA,-0.0114
4,AGCCAGTG,-0.171
5,ATAATATC,0.219
6,CTCTATAC,-0.125
7,CCCAGTAC,-0.202
8,GCGACGTA,0.219
9,CTTTAAGC,0.0326
10,CGAAGTTA,0.11
11,AAGACGTA,0.215
12,CGCCATGC,0.0733
13,ACATGTCA,0.275
14,AATTCAAA,0.23
15,CTCTGAAA,-0.0419
16,CTACCCCA,-0.16
17,TCCCTCGA,-0.205
18,CTGATGAC,0.292
19,AACGGCAC,0.343
20,ATGACTCC,0.0246
21,CATCGCAG,-0.135
22,CTGATGCC,0.113
23,GCAGGCAA,-0.0304
24,AACAAATA,0.242
25,CTAACAGC,-0.00671

row,Sequence,PBM E-score
1,ACGGCGGG,0.108
2,GGGTGACA,0.243
3,ACGAAACT,0.0946
4,ACACACCT,0.0393
5,CGGACGTC,0.252
6,CAGTGACG,0.435
7,AACATCAG,0.183
8,CACGTGAC,0.148
9,TATCATCA,0.341
10,TACATCAA,0.283
11,CATGCCCC,-0.109
12,ACTACGTC,0.157
13,ATGCGGCA,0.312
14,CCGGCACG,-0.1
15,CGGCGCCG,0.384
16,AGTGATGC,0.317
17,GTTGGCTA,-0.0861
18,ACGGCACA,0.327
19,GAGCGTCA,0.271
20,AGACGTCA,0.484
21,AATCGTCA,0.34
22,ATGTCACA,0.375
23,AAAATGAC,0.327
24,CTCGTTCA,0.022
25,CTCTCAAG,-0.14

row,Sequence,PBM E-score
1,GTGCCGGA,-0.104
2,CAATATGA,0.245
3,GGACGAAC,-0.0196
4,CATCACCA,0.372
5,CGATGTCA,0.319
6,TAATAAAA,0.316
7,AAGGTAAT,0.129
8,AGTAATTC,0.189
9,CGCATCCG,-0.0682
10,CTGACATA,0.324
11,CGGATGAG,-0.135
12,AGTTCCCG,-0.205
13,TTTATAAA,0.359
14,ACGTCAAG,0.373
15,GGCTCCCC,-0.226
16,AAACCCGT,0.0445
17,CGTCATAC,0.481
18,GAAAAGCA,-0.0869
19,AAGTAATG,0.116
20,GCTTCGAA,-0.0925
21,TCTTAAGA,0.0388
22,CTCATTAC,0.25
23,AAAATTAC,0.257
24,CATCACCG,0.305
25,ATGAAATA,0.283

row,Sequence,PBM E-score
1,GAGTCCGA,-0.0585
2,TATAATCA,0.308
3,CGACACAC,0.0466
4,GGTCAACA,-0.0567
5,AAAGGGAG,-0.152
6,AAGCTTTG,-0.087
7,CTGAGAGC,-0.0922
8,GGACGTAA,0.279
9,CCAAAAAA,0.279
10,GTGCCGTA,0.389
11,ATAGATGC,-0.0272
12,ACGCCGGG,-0.254
13,ACGGCATA,0.245
14,ACGGTGAC,0.307
15,CTCATTGC,0.105
16,GCGGTGAC,0.345
17,ACGACGAC,-0.0559
18,ACCTAGTA,-0.284
19,GCATTGTA,0.047
20,AATTGCGA,-0.111
21,CATCATCA,0.409
22,CTGCGTCC,-0.11
23,CTCATAGA,0.0631
24,AACGTCAC,0.488
25,GCATAACA,0.124

row,Sequence,PBM E-score
1,CCCAGGAA,-0.176
2,ATTATGTG,0.228
3,CTTATGAA,0.052
4,AGTTACGC,0.0936
5,GCGCCTAC,0.136
6,CACCGTCC,-0.173
7,TACTAATA,0.222
8,GTCATCAC,0.409
9,GTGACGTA,0.496
10,CTATATAA,0.147
11,ACGCCGCT,0.233
12,CAAAAGCA,-0.0642
13,ACACGTAG,0.0917
14,ACTTAACT,0.0697
15,GCGCGTTA,0.0245
16,CTAATTTA,0.321
17,GCATATAA,0.166
18,AAGGCGTA,0.0577
19,AATATTAC,0.241
20,ACGGGTCA,-0.0243
21,CAAACTCA,0.0635
22,CCATCAAG,-0.165
23,AATATATA,0.239
24,CGCTTGAC,-0.0844
25,GAGTGACA,0.287

row,Sequence,PBM E-score
1,TTACGTAA,0.493
2,GCGCCAAA,-0.042
3,AGCGGCAC,0.123
4,CTCGCTAA,0.0589
5,AAATGACC,0.102
6,CTCTATTA,0.0287
7,ATTCACAC,0.134
8,AAGTCTGC,-0.226
9,AGACATCC,-0.211
10,CACATCAG,-0.0727
11,CACGTTAC,0.143
12,GCCTTAAA,0.151
13,AGTATGTC,0.155
14,AGTAACTG,0.00693
15,TGACAAAA,0.337
16,CTATCATC,0.0729
17,ACCGGGTG,-0.19
18,CAAGGCTC,-0.227
19,AGGCGCCT,0.207
20,CGCGCCGA,0.137
21,ACGCAATA,0.349
22,CCGTGACA,0.15
23,GTAATGGA,0.353
24,CCACGGCA,0.235
25,CGCCCACC,-0.0447

row,Sequence,PBM E-score
1,CTAGACTC,-0.329
2,ATCATCAT,0.355
3,AGTACCTA,0.00893
4,CTATTAAA,0.192
5,AAAATCTC,0.0464
6,CGACTAAC,-0.0525
7,CGATGCAA,-0.0639
8,CGCGTCAG,0.0126
9,CTGGGACA,-0.219
10,ATCATCCA,0.0994
11,CCCAAGAC,-0.0855
12,CCGTCGGA,-0.114
13,CCTCATAG,0.0666
14,TCACGCAA,0.375
15,GCAGCAGC,-0.133
16,GATGTAAC,0.341
17,ATGACAGA,0.243
18,CTTCTTCC,-0.212
19,CCCATGAA,-0.00568
20,TCCACCAA,-0.117
